The supplement of paper PMC10849652
The full data set covers some 7,900 targets. This sample favours those with a hit. About 0.6% of all pairs of compound and target were hits. A number with no mark means an inactive call.

Key:
Assay in all cases: log2 fold change, soluble protein after heating vs DMSO (PISA); higher = thermal stabilisation; K562 cells, 10 uM, 30 min; active = over 0.2 and 3.5 SD of the protein, either way, in both replicates (recomputed)
[1] = compound: CC1=C(C=C(C=C1)NC(=O)C2=CC(=CC=C2)C(C)(C)C#N)NC3=CC4=C(C=C3)N=CN(C4=O)C
Procedure, shortened: (§1)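 K562 cells (2×10^6 cells/mL) were treated with 10 μM compound for 30 min, and aliquots were heated for 3 min over 48°C-58°C. Pooled aliquots were extracted in PBS with 0.5% NP-40 at 4°C, and the supernatant after 21,000xg for 90 min was measured by TMTpro 16plex LC-MS/MS with channel sums equalised. Reported thermal stability, relative to control samples and from duplicates, is a log2 fold change.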

[2] = compound: CC1=C(C=C(C=C1)NC(=O)C2=CC(=CC=C2)N(C)C)NC(=O)C3=CC=C(C=C3)O
Procedure, shortened: as §1

[3] = compound: CC1=CC=C(C=C1)SC2=C3C=C(SC3=CN=C2)C(=O)N
Procedure, shortened: as §1

[4] = compound: CC1=NC(=CC=C1)C2=C(N=C(N2)C(C)(C)C)C3=CC4=NC=CN=C4C=C3
Procedure, shortened: as §1

Nexturastat A = compound: CCCCN(Cc1ccc(C(=O)NO)cc1)C(=O)Nc1ccccc1 [Nexturastat A]
Procedure, shortened: as §1

vemurafenib = compound: CCCS(=O)(=O)Nc1ccc(F)c(C(=O)c2c[nH]c3ncc(-c4ccc(Cl)cc4)cc23)c1F [vemurafenib]
Procedure, shortened: as §1

[5] = compound: CCCS(=O)(=O)Nc1ccc(F)c(C(=O)c2c[nH]c3ncc(Cl)cc23)c1F
Procedure, shortened: as §1

[6] = compound: CCCc1cc(C)[nH]c(=O)c1CNC(=O)c1cc(-c2ccnc(N3CCN(C)CC3)c2)cc2c1cnn2C(C)C
Procedure, shortened: as §1

givinostat = compound: CCN(CC)Cc1ccc2cc(COC(=O)Nc3ccc(C(=O)NO)cc3)ccc2c1 [givinostat]
Procedure, shortened: as §1

barasertib = compound: CCN(CCCOc1ccc2c(Nc3cc(CC(=O)Nc4cccc(F)c4)[nH]n3)ncnc2c1)CCOP(=O)(O)O [barasertib]
Procedure, shortened: as §1

[7] = compound: CC[C@@H]1C(=O)N(C)c2cnc(Nc3ccc(C(=O)NC4CCN(C)CC4)cc3OC)nc2N1C1CCCC1
Procedure, shortened: as §1

volasertib = compound: CC[C@@H]1C(=O)N(C)c2cnc(Nc3ccc(C(=O)N[C@H]4CC[C@H](N5CCN(CC6CC6)CC5)CC4)cc3OC)nc2N1C(C)C [volasertib]
Procedure, shortened: as §1

[8] = compound: CC[C@H](C)N1C=C(C2=C(C=C(C=C21)C3=CN=C(C=C3)N4CCNCC4)C(=O)NCC5=C(C=C(NC5=O)C)C)C
Procedure, shortened: as §1

epoxomicin = compound: CC[C@H](C)[C@@H](C(=O)N[C@@H]([C@@H](C)O)C(=O)N[C@@H](CC(C)C)C(=O)[C@]1(CO1)C)NC(=O)[C@H]([C@@H](C)CC)N(C)C(=O)C [epoxomicin]
Procedure, shortened: as §1

[9] = compound: CCn1c(C(=O)N(C2CC2)C2CC2)cc2c3c(ncn3C)c(Nc3cc(C)n(C)n3)nc21
Procedure, shortened: as §1

[10] = compound: CCn1cc(-c2ccnc3[nH]c(-c4cccc(CN(C)C)c4)cc23)c(-c2ccc(NC(=O)N(C)C)cc2)n1
Procedure, shortened: as §1

[11] = compound: CN(C)CC(=O)Nc1ccc2[nH]c(=O)c3ccccc3c2c1
Procedure, shortened: as §1

rosiglitazone = compound: CN(CCOC1=CC=C(C=C1)C[C@H]2C(=O)NC(=O)S2)C3=CC=CC=N3 (racemic) [rosiglitazone]
Procedure, shortened: as §1

[12] = compound: CN1C2=C(C3=C1C(=O)N(N=C3)CC4=CC(=CC=C4)N)SC(=C2)S(=O)C
Procedure, shortened: as §1

[13] = compound: CN1CCC(CNc2ccc3ncc(-c4cccc(OC(F)(F)F)c4)n3n2)CC1
Procedure, shortened: as §1

Chain of UniProt P13010 (P13010 whole entry, looked up): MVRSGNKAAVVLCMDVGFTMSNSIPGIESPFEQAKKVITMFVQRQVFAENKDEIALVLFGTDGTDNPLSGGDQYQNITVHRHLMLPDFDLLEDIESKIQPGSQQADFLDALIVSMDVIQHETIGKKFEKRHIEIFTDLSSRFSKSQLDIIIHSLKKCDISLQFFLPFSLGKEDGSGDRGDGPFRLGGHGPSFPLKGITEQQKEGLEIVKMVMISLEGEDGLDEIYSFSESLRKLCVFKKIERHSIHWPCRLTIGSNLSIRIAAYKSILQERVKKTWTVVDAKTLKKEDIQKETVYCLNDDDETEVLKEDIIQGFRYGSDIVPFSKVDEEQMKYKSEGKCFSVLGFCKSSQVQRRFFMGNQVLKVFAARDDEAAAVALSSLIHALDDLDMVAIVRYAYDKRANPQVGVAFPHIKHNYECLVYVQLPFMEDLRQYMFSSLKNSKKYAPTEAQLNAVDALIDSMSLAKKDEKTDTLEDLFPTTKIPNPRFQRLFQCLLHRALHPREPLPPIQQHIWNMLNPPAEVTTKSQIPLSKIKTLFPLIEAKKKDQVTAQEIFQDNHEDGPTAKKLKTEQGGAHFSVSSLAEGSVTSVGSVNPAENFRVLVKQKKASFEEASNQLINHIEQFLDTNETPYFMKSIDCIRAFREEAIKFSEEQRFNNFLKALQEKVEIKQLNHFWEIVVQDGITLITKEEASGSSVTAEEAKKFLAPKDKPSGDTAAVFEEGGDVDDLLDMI
Chain of UniProt Q15388 (Q15388 whole entry, looked up): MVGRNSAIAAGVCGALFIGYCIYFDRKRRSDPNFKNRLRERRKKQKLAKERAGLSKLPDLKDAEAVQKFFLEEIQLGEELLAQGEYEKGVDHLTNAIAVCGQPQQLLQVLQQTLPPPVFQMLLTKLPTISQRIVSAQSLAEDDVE
Chain of UniProt Q96LJ8 (Q96LJ8 whole entry, looked up): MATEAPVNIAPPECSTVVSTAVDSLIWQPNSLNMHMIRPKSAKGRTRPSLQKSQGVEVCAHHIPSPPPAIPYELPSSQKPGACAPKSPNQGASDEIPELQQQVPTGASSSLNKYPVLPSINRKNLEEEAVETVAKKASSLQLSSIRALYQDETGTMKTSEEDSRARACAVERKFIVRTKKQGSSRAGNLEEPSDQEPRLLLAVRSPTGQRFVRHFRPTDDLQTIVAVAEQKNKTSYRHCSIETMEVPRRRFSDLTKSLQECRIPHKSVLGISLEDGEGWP
Chain of UniProt Q70CQ2 (Q70CQ2 whole entry, looked up): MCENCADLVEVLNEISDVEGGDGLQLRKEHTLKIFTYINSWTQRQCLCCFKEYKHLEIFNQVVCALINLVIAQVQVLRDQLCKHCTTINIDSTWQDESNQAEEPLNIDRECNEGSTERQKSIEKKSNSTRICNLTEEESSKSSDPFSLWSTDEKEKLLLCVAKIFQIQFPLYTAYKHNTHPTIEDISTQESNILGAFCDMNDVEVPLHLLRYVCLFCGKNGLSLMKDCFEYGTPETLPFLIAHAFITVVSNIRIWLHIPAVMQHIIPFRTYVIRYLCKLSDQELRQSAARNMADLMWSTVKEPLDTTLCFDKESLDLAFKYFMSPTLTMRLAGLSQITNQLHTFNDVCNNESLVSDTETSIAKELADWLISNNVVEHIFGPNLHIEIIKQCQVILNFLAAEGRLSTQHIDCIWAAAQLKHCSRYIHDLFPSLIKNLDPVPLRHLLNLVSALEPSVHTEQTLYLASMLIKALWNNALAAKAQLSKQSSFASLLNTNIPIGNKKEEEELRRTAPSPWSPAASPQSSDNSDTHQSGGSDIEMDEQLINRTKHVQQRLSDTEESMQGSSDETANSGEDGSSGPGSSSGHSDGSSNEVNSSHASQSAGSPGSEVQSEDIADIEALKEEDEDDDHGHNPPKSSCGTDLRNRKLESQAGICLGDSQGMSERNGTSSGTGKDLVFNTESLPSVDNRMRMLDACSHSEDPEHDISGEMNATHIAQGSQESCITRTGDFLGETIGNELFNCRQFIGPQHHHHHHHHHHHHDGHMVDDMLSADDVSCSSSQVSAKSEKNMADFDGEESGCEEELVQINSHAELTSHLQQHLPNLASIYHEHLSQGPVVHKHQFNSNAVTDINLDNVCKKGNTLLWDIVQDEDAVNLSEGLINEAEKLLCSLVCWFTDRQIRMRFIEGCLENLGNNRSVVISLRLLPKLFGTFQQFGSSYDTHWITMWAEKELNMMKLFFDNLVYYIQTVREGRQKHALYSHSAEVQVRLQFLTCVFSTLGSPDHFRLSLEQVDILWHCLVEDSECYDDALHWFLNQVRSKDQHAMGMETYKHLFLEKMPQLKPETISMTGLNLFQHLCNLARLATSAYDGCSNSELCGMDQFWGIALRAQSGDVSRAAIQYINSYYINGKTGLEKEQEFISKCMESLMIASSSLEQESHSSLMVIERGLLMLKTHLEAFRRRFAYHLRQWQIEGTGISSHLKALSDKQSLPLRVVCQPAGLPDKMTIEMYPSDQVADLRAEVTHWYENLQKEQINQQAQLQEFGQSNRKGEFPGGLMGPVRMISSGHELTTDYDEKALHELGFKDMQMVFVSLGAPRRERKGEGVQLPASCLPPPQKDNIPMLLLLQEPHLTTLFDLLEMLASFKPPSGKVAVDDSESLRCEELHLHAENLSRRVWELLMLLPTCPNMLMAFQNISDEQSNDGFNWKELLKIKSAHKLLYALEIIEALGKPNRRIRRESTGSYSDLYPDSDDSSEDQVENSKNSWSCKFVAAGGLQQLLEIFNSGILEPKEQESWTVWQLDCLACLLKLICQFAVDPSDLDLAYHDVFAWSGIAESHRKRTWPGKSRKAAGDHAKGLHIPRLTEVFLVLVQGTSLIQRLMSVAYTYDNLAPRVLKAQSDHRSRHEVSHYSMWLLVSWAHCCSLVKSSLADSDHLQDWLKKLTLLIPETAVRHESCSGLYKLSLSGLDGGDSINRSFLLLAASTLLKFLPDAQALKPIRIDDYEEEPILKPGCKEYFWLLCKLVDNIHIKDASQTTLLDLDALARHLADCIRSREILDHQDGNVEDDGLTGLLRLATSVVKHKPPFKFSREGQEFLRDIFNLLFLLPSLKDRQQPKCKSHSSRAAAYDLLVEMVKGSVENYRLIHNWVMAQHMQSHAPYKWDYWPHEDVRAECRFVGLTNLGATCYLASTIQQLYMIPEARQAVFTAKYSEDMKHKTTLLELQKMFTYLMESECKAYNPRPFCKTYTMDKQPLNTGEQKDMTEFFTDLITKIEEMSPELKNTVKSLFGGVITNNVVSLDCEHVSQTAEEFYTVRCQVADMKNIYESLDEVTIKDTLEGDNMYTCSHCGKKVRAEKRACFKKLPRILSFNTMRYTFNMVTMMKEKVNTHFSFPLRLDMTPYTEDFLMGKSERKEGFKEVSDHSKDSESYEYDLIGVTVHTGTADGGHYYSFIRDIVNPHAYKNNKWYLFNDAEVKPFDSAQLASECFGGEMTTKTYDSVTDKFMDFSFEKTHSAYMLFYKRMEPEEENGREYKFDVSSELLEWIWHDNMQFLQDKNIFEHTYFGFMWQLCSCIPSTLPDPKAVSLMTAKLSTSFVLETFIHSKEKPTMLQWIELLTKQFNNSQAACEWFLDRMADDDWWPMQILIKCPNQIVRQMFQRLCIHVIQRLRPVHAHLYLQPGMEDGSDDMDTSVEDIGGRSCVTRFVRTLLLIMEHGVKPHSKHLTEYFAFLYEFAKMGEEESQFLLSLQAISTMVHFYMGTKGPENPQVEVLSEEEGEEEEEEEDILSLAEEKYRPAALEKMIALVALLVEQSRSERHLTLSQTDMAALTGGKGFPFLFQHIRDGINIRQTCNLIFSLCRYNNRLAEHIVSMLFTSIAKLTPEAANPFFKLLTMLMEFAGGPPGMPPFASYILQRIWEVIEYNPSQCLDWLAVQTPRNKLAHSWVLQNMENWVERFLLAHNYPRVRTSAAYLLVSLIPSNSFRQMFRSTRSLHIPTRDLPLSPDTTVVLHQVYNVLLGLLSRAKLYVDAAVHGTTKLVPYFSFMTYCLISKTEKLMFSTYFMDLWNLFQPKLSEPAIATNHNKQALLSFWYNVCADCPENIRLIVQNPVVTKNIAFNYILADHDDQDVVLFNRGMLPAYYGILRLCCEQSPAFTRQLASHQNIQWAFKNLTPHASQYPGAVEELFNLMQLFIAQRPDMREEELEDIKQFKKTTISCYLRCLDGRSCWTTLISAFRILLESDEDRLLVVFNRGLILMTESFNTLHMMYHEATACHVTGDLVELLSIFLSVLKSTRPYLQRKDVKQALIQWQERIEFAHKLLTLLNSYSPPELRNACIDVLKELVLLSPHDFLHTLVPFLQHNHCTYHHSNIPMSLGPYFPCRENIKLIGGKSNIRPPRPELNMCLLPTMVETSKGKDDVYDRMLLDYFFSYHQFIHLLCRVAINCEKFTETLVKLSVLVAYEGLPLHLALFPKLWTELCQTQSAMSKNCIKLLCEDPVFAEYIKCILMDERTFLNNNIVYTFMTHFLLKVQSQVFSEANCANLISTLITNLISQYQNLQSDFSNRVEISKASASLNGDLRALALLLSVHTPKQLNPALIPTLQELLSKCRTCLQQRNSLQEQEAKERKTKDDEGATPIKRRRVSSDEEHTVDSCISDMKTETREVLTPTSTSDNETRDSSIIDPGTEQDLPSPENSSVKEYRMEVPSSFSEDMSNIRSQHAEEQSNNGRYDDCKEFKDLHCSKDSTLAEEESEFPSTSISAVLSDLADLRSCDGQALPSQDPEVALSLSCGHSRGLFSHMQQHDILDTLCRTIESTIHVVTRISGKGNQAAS
Chain of UniProt Q8IY95 (Q8IY95 whole entry, looked up): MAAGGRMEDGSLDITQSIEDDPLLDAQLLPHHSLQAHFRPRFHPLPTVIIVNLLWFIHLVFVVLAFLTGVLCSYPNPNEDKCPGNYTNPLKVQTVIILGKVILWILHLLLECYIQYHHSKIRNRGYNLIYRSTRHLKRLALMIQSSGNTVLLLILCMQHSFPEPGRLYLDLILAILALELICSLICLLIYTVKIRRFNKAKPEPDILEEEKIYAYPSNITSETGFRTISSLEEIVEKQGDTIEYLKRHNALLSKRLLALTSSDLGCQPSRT

Target | log2 fold change [1] | log2 fold change [2] | log2 fold change [3] | log2 fold change [4] | log2 fold change (Nexturastat A) | log2 fold change (vemurafenib) | log2 fold change [5] | log2 fold change [6] | log2 fold change (givinostat) | log2 fold change (barasertib) | log2 fold change [7] | log2 fold change (volasertib) | log2 fold change [8] | log2 fold change (epoxomicin) | log2 fold change [9] | log2 fold change [10] | log2 fold change [11] | log2 fold change (rosiglitazone) | log2 fold change [12] | log2 fold change [13]
TOE1 (UniProt Q96GM8) | 0.099 | 0.056 | -0.012 | -0.109 | 0.078 | -0.016 | 0.048 | 0.059 | -0.055 | -0.063 | 0.067 | 0.154 | -0.023 | -0.148 | -0.067 | 0.035 | -0.043 | -0.03 | 0.107 | 0.35 (active)
UBA1 (UniProt P22314) | 0.039 | -0.054 | 0.048 | 0.006 | -0.066 | 0.084 | 0.089 | 0.058 | 0.074 | 0.138 | -0.236 | -0.543 (active) | 0.133 | 0.044 | -0.098 | -0.008 | 0.115 | 0.132 | 0.023 | -0.02
TNFRSF8 (UniProt P28908) | -0.047 | 0.01 | -0.076 | -0.005 | 0.008 | -0.028 | -0.015 | 0.031 | -0.007 | -0.006 | 0.134 | 0.011 | -0.034 | 0.016 | -0.003 | -0.016 | 0.009 | -0.011 | -0.051 | 0.201
WDR4 (UniProt P57081) | -0.112 | -0.055 | 0.173 | 0.104 | 0.048 | -0.004 | 0.26 (active) | -0.013 | -0.026 | -0.023 | -0.031 | -0.072 | 0.025 | 0.074 | -0.03 | -0.06 | 0.022 | 0.177 | -0.08 | -0.114
UBAP2L isoform 5 (UniProt Q14157) | -0.014 | 0.036 | 0.017 | 0.013 | 0.017 | -0.008 | 0.006 | -0.03 | 0.011 | 0.011 | 0.005 | -0.023 | -0.02 | -0.018 | 0.019 | 0.004 | -0.035 | -0.007 | -0.039 | 0.009
TMEM189-UBE2V1 (UniProt I3L0A0) | -0.067 | 0.017 | 0.006 | -0.003 | -0.042 | -0.005 | -0.056 | -0.182 | 0.024 | -0.054 | 0.054 | 0.056 | -0.137 | -0.023 | -0.003 | 0.048 | 0 | 0.04 | -0.035 | -0.009
XRCC6 (UniProt P12956) | 0.046 | -0.051 | 0.022 | 0.033 | -0.023 | 0.059 | 0.138 | 0.025 | 0.116 | 0.086 | -0.205 | -0.515 (active) | 0.095 | 0.072 | -0.032 | 0.008 | 0.071 | 0.07 | -0.014 | -0.172
TOMM20 (UniProt Q15388) | 0.058 | 0.044 | 0.04 | -0.019 | 0.019 | -0.024 | 0.092 | 0.026 | 0.011 | 0.021 | -0.135 | -0.075 | -0.068 | -0.089 | 0.078 | -0.017 | -0.005 | -0.022 | -0.033 | -0.271 (active)
TMEM173 (UniProt Q86WV6) | -0.037 | -0.01 | -0.043 | -0.008 | -0.212 | 0.056 | -0.043 | -0.008 | -0.076 | 0.055 | 0.219 | 0.156 | 0.086 | 0.026 | 0.021 | -0.017 | 0.032 | 0.044 | -0.049 | 0.293 (active)
XPOT (UniProt O43592) | 0.018 | -0.031 | 0.023 | 0.029 | -0.012 | 0.039 | 0.128 | 0.014 | 0.007 | 0.08 | -0.363 (active) | -0.855 (active) | 0.04 | -0.033 | 0 | 0.021 | 0.058 | 0.059 | -0.028 | -0.16
XRCC5 (UniProt P13010) | 0.073 | -0.08 | 0.044 | 0.143 | 0.033 | 0.115 | 0.189 | 0.109 | 0.234 | 0.143 | -0.172 | -0.482 | 0.207 | 0.069 | -0.103 | 0.009 | 0.169 | 0.114 | 0.124 | -0.087
TMEM192 (UniProt Q8IY95) | 0.013 | -0.032 | 0.026 | -0.028 | 0.004 | -0.006 | -0.026 | -0.014 | -0.038 | -0.005 | -0.139 | -0.061 | -0.025 | -0.04 | 0.074 | 0.046 | -0.024 | 0.008 | 0.025 | -0.408 (active)
WDR61 (UniProt Q9GZS3) | -0.026 | 0.024 | 0.001 | -0.027 | -0.035 | -0.072 | -0.115 | -0.02 | 0.026 | 0.038 | 0.067 | 0.102 | 0.035 | -0.029 | 0.011 | 0.035 | -0.011 | 0.095 | -0.066 | -0.247 (active)
UCHL5 (UniProt Q9Y5K5) | 0.014 | -0.07 | 0.019 | 0.053 | 0.048 | 0.075 | 0.08 | 0.003 | 0.057 | 0.024 | -0.113 | -0.295 (active) | 0.074 | 0.116 | -0.017 | -0.028 | 0.04 | 0.03 | -0.003 | -0.099
UBXN10 (UniProt Q96LJ8) | 0.007 | -0.026 | -0.071 | 0.037 | 0.107 | -0.264 | -0.024 | -0.115 | 0.059 | -0.068 | -0.057 | -0.319 | 0.156 | 0.127 | 0.034 | 0.014 | -0.088 | 0.009 | 0.087 | -0.103
USP34 (UniProt Q70CQ2) | -0.02 | -0.094 | 0.077 | 0 | -0.12 | 0.08 | 0.032 | 0.052 | 0.094 | 0.069 | -0.215 | -0.455 (active) | -0.023 | 0.02 | -0.027 | -0.043 | 0.014 | 0.065 | 0.015 | -0.201
